Bioassay records from PubChem.
A selection: hits, their analogues and other compounds. The true share with any hit is near 27%.
CYP2C9 activ = human CYP2C9 activators, primary screen, biochemical, luminescence; 96,000 compounds, 1.4% hits; activation factor at 5 µM; Cytochrome P450 2C9 (Homo sapiens), P11712; recombinant CYP2C9, luciferin-H conversion; hits give high values; factor 1 = untreated enzyme, 0 = blocked;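 active = activation factor of 2 or more for CYP2C9 at a 5 µM dose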
Target sequence (P11712 whole entry, looked up): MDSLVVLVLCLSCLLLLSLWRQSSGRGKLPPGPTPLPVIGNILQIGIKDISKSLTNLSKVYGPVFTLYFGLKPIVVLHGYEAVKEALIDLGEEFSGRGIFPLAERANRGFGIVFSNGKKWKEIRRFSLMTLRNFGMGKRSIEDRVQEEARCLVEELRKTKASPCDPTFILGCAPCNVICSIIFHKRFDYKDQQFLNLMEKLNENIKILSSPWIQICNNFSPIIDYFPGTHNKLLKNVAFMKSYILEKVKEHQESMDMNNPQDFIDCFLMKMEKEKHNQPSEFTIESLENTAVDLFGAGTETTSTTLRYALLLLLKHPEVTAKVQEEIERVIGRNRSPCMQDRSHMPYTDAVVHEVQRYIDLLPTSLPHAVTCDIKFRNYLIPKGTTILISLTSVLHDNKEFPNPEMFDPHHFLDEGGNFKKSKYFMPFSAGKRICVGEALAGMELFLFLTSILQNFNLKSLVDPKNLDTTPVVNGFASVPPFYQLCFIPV
CYP2C9 inhib = blockers of cytochrome P450 2C9 activity – biochemical, luminescence, ADME assay, primary screen | CYP2C9 Supersomes, luciferin-H conversion | inhibition, % at 5 µM | AID 777, 2007 | P11712 | 96,000 compounds, 20% hits;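 active = blocking of liver enzyme CYP2C9 beyond about 50% at 5 µM, limit read from the data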
CYP2C19 activ = human CYP2C19 activators, primary screen, biochemical, luminescence; 96,000 tested, under 10 active; AID 1025, 2008; activation factor at 5 µM; recombinant CYP2C19, luciferin-H EGE luminescence; hits give high values; 0 = fully inhibited enzyme, 1 = untreated enzyme;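 active = activation factor of at least 2 at 5 µM in the primary screen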
sEH inh = soluble epoxide hydrolase inhibitors, primary screen, biochemical, human sEH; Bifunctional epoxide hydrolase 2 (Homo sapiens), P34913; recombinant human sEH enzymatic activity assay; inhibition, % at 2 µM; 91,000 compounds, 0.34% hits; in the data active = inhibition above about 80%
sEH act = soluble epoxide hydrolase activators, primary screen, biochemical, human sEH. Bifunctional epoxide hydrolase 2 (Homo sapiens), P34913. purified human sEH enzymatic activity, activator screen. activation, % at 2 µM. 91,000 compounds, 0.04% hits. AID 717, 2007; in the data active = activation above about 37%
CYP2C19 inhib = blockers of cytochrome P450 2C19 activity – biochemical, luminescence, ADME assay, primary screen. P33261. CYP2C19 Supersomes, luciferin-H EGE luminescence, 30 min. inhibition, % at 5 µM. 96,000 compounds, 21% hits;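 active = CYP2C19 inhibition above a set limit at 5 µM in the primary screen, cut at about 50% in these data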
Numbers stand for hits; - = inactive; . = not tested or not shown.

SMILES	CYP2C9 activ	CYP2C9 inhib	CYP2C19 activ	sEH inh	sEH act	CYP2C19 inhib
Cc1ccc(S(=O)(=O)NC(=O)NCc2ccccn2)cc1	-	-	-	-	-	-
Cc1cccc(N(C(=O)CNC(=O)c2ccco2)C(C(=O)NC2CCCC2)c2ccncc2)c1 (configuration not stated)	.	.	.	-	-	.
O=C(CCNS(=O)(=O)c1cccc2nsnc12)N1CCc2ccccc21	-	-	-	-	-	80
Cc1ccc(CN2CCN(Cc3ccccc3C(F)(F)F)CC2)cc1	-	-	-	-	-	64.0
O=C(Nc1ccccc1)c1ccccc1O	-	-	-	-	-	-
O=C(CCc1c[nH]c2ccccc12)NC1CC1	-	-	-	-	-	-
CN(C)S(=O)(=O)c1cccc(NC(=O)COC(=O)CCc2nc3ccccc3s2)c1	-	-	-	-	-	-
O=C(Cn1c(C(=O)N2CCN(C3CCCC3)CC2)cc2sccc21)c1ccccc1	-	-	-	-	-	80.0
O=C(CSc1ncn[nH]1)Nc1ccc(Br)cc1F	-	-	-	-	-	82
c1ccc(-c2nnc(-c3ccncc3)o2)cc1	-	-	-	-	-	76
COC(=O)Cc1cc(=O)[nH]c(/N=C(\N)Nc2ccccc2)n1	-	-	-	-	-	-
COc1ccc(CCNc2nc(-c3cccnc3)cs2)cc1OC	-	-	-	-	-	83.5
COc1ccc(-n2nccc2-c2nn(-c3cccc(OC)c3)c(=O)n(C)c2=O)cc1	-	61.7	-	-	-	89.2
COC(=O)C1(C)Nc2ccccc2C(=O)N1c1ccccc1C (configuration not stated)	-	-	-	-	-	-
CCOC(=O)COc1ccc(S(=O)(=O)NCc2ccncc2)cc1	-	67.4	-	-	-	98.4
CC(/C=N/Nc1nnc2c(n1)[nH]c1ccccc12)=C\c1ccco1	-	-	-	-	-	79.9
Cc1nnc(SCc2nc3ccccc3[nH]2)s1	-	-	-	.	.	-
COc1ccc(/C(O)=C2/C(=O)C(=O)N(CCCN(C)C)C2c2ccccc2)cc1Cl (configuration not stated)	-	-	-	-	-	-
CCN(CC)CCCNC(=O)c1nn(-c2cccc(OC)c2)c(=O)c2ccccc12	-	-	-	-	-	-
Cc1ccc(S(=O)(=O)N(C)CCCC(=O)N2CCOCC2)cc1	-	-	-	-	-	-
CC(C(=O)N1CCc2ccccc21)n1cccc1 (configuration not stated)	-	-	-	-	-	82
COc1ccc(OCCn2c(C)c(/C=N/n3cnnc3)c3ccccc32)cc1	-	74.9	-	-	-	75.6
Cc1cccc(N2C(=O)C3C4CC(C(Br)C4Br)C3C2=O)n1 (configuration not stated)	-	-	-	-	-	-
O=C(CCCn1c(=O)[nH]c2ccsc2c1=O)N1CCN(Cc2ccc3c(c2)OCO3)CC1	.	.	.	-	-	.
CCOC(=O)c1ccc(NC2c3ncccc3C(=O)N2Cc2ccc(F)cc2)cc1 (configuration not stated)	-	70	-	-	-	-
SMILES	CYP2C9 activ	CYP2C9 inhib	CYP2C19 activ	sEH inh	sEH act	CYP2C19 inhib
C=CCn1c(SCc2ccc(C#N)cc2)nnc1-c1ccccc1	-	-	-	-	-	-
CCOC(=O)C(C)Oc1ccc(C2NC(=O)NC(C)=C2C(=O)Nc2ccccc2C)cc1 (configuration not stated)	-	-	-	-	-	-
O=C(O)C1C2C=CC(O2)C1C(=O)Nc1ccc(S(=O)(=O)N2CCc3ccccc32)cc1 (configuration not stated)	-	-	-	-	-	-
C=CCn1c(SCc2csc(C)n2)nc2sc3c(c2c1=O)CCC(C)C3 (configuration not stated)	.	.	.	-	-	.
CN1CCN(C(=O)CSc2nc(-c3cccs3)cc(-c3cccs3)c2C#N)CC1	-	78	-	.	.	86
Cc1nc2ccc(NS(=O)(=O)c3c(C)c(C)cc(C)c3C)cc2s1	-	74	-	-	-	-
CC(C)NC(=O)Cn1c(SCC(=O)N2c3ccccc3CC2C)nc2ccccc21 (configuration not stated)	-	91.1	-	-	-	60.6
CCSc1nnc(NC(=O)c2csc3c2CCCC3)s1	-	-	-	-	-	-
O=C(COc1ccccc1)N(Cc1ccco1)c1ccc(O)cc1	.	.	.	-	-	.
Cc1c(C#N)c(N=CN(C)C)c(C(=O)c2ccc(Br)cc2)n1-c1ccc(Cl)cc1	-	-	-	-	-	-
CCn1c(=O)cc(SCC(=O)N2CCN(C3CCCCC3)CC2)c2ccccc21	2.4	-	-	-	-	65
O=C(N/N=C/c1cccc([N+](=O)[O-])c1)c1ccc2nc[nH]c2c1	-	50.8	-	-	-	-
N#CCn1nnc(-c2ccc3c(c2)OCO3)n1	-	-	-	-	-	67
Cc1nnc(SCC(=O)N/N=C/c2cn(-c3ccccc3)nc2-c2ccccc2)n1-c1ccccc1	-	53	-	-	-	-
CCN(CC)c1ccc(C2C(C(C)=O)C(=O)CC(C)(O)C2C(C)=O)cc1 (configuration not stated)	.	.	.	-	-	.
CCCCOc1ccc(CSc2nncn2N)cc1	-	-	-	-	-	-
COC(=O)N1CC(c2ccccc2)CC1=O (configuration not stated)	-	-	-	-	-	-
CCN(CC)S(=O)(=O)c1ccc(Oc2ccc(S(=O)(=O)N(CC)CC)cc2)cc1	-	87.3	-	-	-	67.2
COc1ccc(C(=O)NCCn2cc(SCC(=O)Nc3cc(C)on3)c3ccccc32)cc1OC	-	-	-	-	-	56
CCSc1nnc(NC(=O)c2cc(C)on2)s1	-	57.8	-	-	-	-
CCCC(=O)N(Cc1cc2ccccc2[nH]c1=O)c1ccccc1OC	-	86.9	-	-	-	64.8
COc1ccc2[nH]c(C)c(C(=O)CN3CCN(C/C=C/c4ccccc4)CC3)c2c1	-	54	-	-	-	-
CC1CCc2cc(F)ccc2N1C(=O)C1(C)CC1(Cl)Cl (configuration not stated)	-	-	-	-	-	56
Cc1nnc(SCC(=O)NC(=O)NCc2ccco2)n1Cc1ccccc1	-	67	-	-	-	-
COc1ccc(NC(=O)c2ccco2)c(OC)c1	-	-	-	-	-	-
SMILES	CYP2C9 activ	CYP2C9 inhib	CYP2C19 activ	sEH inh	sEH act	CYP2C19 inhib
COc1ccc2nc(SCC(=O)Nc3ccccc3C)[nH]c2c1	-	87.8	-	-	-	67.7
COc1ccc2c(c1OC)C(=O)OC2CC(=O)O (configuration not stated)	-	-	-	-	-	-
CC(C(=O)O)n1c(C(F)(F)F)nc2ccccc21 (configuration not stated)	-	-	-	-	-	-
COc1ccc(CCN(C(=O)C(F)(F)F)C(C(=O)NC2CCCCC2)c2ccc(C)s2)cc1 (configuration not stated)	-	-	-	-	-	-
Cc1ccc(NC(=O)C2CCN(S(C)(=O)=O)CC2)cc1C	-	-	-	-	-	-
O=C(CN1CCCC1=O)NC1(C(F)(F)F)NC(=O)N(Cc2ccccc2)C1=O (configuration not stated)	-	-	-	-	-	-
Fc1cccc(Cl)c1Cn1nnc(-c2ccc3c(c2)OCO3)n1	-	-	-	-	-	-
Cc1ccc(NC(=O)C2CCCN(S(=O)(=O)c3cnc[nH]3)C2)cc1F (configuration not stated)	-	86.6	-	-	-	93.9
